The record followed here is PubChem BioAssay AID743156 (Broad Institute, 2013).

The other results are listed elsewhere or left out. Unmarked numbers belong to inactive results. The source made the active and inactive calls.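 How the source made its calls: active means mean inhibition across replicates of at least 20% with every single replicate also at 20% or more; inconclusive means mean inhibition at least 20% but some replicate falls below 20%; inactive means mean inhibition under 20% and not all replicates reach it.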

The test concerns PglD UDP-4-amino-sugar N-acetyltransferase (Campylobacter jejuni). Briefly: PglD acetyltransferase inhibitors, confirmation, biochemical, DTNB absorbance, single point, cherry-picked samples (AID 743156).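 Further: initial rate of CoA release by acetyl transfer from AcCoA to the UDP-4-amino sugar; 0% = median of neutral control wells and 100% = median of positive control wells.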 The conditions noted are these: Purified C. jejuni PglD, DTNB absorbance 412 nm; at 20 µM; active compounds read high.
Consider `Cc1ccc(NC(=O)CNCc2ccccn2)cc1S(=O)(=O)N(C)C`, for which the inhibition is -5.07%.

As to `C=CCOC(=O)C1=C(C)NC(SCC(=O)OCC)=C(C#N)C1c1ccc(C)cc1` (configuration not stated), the inhibition is 0.793%.

`C=CC1=C(C(=O)O)N2C(=O)[C@@H](NC(=O)/C(=N/OCC(=O)O)c3csc(N)n3)[C@H]2SC1`: the inhibition is 37.4% (active).

As for `CCCOc1ccc(F)cc1-c1cc(C(=O)Nc2ccc(F)cc2)[nH]n1`, the inhibition was 3.61%.

Take `O=S1(=O)CC(NCc2ccccc2)C(Nc2ccc(Cl)cc2)C1` (configuration not stated): the inhibition was -7.57%.

In the case of `CCCCC(=O)Nc1ccc(C(=O)NCCCn2ccnc2)cc1`, the inhibition was -0.586%.

Regarding `CSc1ccc(S(=O)(=O)NCc2ccc(Cl)cc2)cc1`, the inhibition was 3.66%.

`COc1ccc(NC(=O)C2=NNC(=O)CC2)cc1S(=O)(=O)N1CCCCC1`: the inhibition is -3.63%.

Take `O=C(Nc1ccc(Sc2ccc(Br)cc2)cc1)c1ccco1`: the inhibition is 11.2%.

For `CCOc1ccc(OCc2ccc(C(=O)N(C)c3ccccc3)o2)cc1`, the inhibition is 1.37%.

As to `Cc1ccc(C2=C/C(=C\c3cccnc3)C(=O)O2)cc1`, the inhibition was 7.97%.

Turning to `O=C(NCc1ccncc1)C1CCN(C(=O)c2cccc(Cl)c2)CC1`, the inhibition was 2.21%.

Take `CC(C)(C)c1ccc(CN2C(=O)c3ccccc3S2(=O)=O)cc1`: the inhibition was 2.98%.

For the molecule `CC(C)CCNC(=O)c1ccc2c(Cl)c3c(nc2c1)CCC3`, the inhibition is 2.89%.

Regarding `CC(=O)Nc1ccc(OC(=O)COc2ccc(Br)cc2)cc1`, the inhibition was 1.84%.

As for `CC(NC(=O)c1ccc(Cl)cc1)C(=O)N1CCCCC1` (configuration not stated), the inhibition is 0.85%.

Take `Cc1ccc(S(=O)(=O)N2CCC(C(=O)NCC3CCCO3)CC2)cc1` (configuration not stated): the inhibition was -10.7%.

In general, inhibition refers to the change of the read-out against control, counted positive when it falls.
